Reference: PubChem BioAssay AID1259245 (Vanderbilt High Throughput Screening Facility, 2017)
Values joined by “and” are separate entries in the source; they are usually repeats but may differ in a detail not shown here. Identical values can stand only once. Out of some 40,000 compounds screened, about 1,400 (3.5%) were called active.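 The calls were made as follows: active = any of four per-well response measures lying three or more SD from its plate-wide compound average, in either direction; inactive = the rest, inconclusive results apart.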 The list comes from a sample in which actives are over-represented; it also holds similar structures and randomly drawn compounds.

Biological target: Voltage-dependent calcium channel gamma-2 subunit (Mus musculus) + Glutamate receptor 2 (Rattus norvegicus) (UniProt O88602+P19491)
Test: AMPAR-TARP gamma-2 complex positive or negative modulation – cell-based, membrane potential dye, primary screen (AID 1259245)
Conditions: HEK293 GluA2+stargazin, membrane potential dye (FDSS), glutamate EC50, at 30 µM, hits were called plate by plate, in both directions; compound max-min signal: compound-alone response (agonism); glutamate slope, % of max: measured here: glutamate response slope, % max

Chain of Voltage-dependent calcium channel gamma-2 subunit (Mus musculus) + Glutamate receptor 2 (Rattus norvegicus) (O88602 whole entry, looked up): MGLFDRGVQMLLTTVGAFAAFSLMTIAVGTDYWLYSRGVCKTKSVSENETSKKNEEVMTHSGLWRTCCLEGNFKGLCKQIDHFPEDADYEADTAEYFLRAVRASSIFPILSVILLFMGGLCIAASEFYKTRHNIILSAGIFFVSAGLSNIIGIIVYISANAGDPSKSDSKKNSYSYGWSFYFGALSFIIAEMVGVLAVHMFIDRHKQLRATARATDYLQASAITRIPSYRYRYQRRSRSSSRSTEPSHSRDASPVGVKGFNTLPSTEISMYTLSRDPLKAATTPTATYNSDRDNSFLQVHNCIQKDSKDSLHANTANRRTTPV
Chain of Voltage-dependent calcium channel gamma-2 subunit (Mus musculus) + Glutamate receptor 2 (Rattus norvegicus) (P19491 whole entry, looked up): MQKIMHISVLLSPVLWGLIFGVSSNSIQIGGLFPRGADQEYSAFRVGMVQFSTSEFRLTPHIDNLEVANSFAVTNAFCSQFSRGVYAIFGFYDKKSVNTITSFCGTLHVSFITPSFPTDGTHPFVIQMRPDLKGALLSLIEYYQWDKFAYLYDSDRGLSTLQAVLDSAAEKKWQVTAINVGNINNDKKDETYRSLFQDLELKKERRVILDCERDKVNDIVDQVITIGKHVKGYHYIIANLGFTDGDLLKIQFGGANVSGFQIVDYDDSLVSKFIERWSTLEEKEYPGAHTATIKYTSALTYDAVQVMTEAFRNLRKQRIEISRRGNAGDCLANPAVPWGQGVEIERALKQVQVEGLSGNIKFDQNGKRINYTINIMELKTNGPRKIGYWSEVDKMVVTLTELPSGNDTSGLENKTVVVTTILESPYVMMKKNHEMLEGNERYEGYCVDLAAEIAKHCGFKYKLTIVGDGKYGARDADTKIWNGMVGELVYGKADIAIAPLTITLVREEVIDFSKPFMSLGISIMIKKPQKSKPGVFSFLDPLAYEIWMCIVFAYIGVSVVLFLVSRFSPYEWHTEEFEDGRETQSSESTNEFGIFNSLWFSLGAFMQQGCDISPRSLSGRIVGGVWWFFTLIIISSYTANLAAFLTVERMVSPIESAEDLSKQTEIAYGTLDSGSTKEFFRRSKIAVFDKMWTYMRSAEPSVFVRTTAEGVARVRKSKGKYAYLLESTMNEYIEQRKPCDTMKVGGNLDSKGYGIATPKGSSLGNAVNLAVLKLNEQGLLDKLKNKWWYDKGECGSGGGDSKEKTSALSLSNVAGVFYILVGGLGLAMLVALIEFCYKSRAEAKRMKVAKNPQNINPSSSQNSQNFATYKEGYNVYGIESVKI

**Q.** For `COc1cc(Cl)ccc1C(=O)NC1(c2nc(-c3ccsc3)no2)CCCCC1`, which compound max-min signal is on record?
**A.** 0.0754

**Q.** And the glutamate response, % of max?
**A.** 37.6% (inactive)

**Q.** What about the glutamate slope, % of max of the same compound?
**A.** 63.1%

**Q.** For `COc1ccc(CNC(=O)N2CCC(c3cccs3)CC2)cc1`, which compound max-min signal is on record?
**A.** 0.14

**Q.** What about the glutamate response, % of max of the same compound?
**A.** 40.4% (inactive)

**Q.** What about the glutamate slope, % of max of the same compound?
**A.** 59.7%

**Q.** `CC(=O)NCCn1ncc2c(N3CCN(c4ccccc4)CC3)ncnc21` was tested. Which compound max-min signal did it give?
**A.** 0.109

**Q.** And the glutamate response, % of max?
**A.** 30% (inactive)

**Q.** What about the glutamate slope, % of max of the same compound?
**A.** 56.7%

**Q.** Which results are given for `O=C(NCCN1CCOC(c2ccccc2)C1)c1c(F)cccc1F` (stereo unspecified)?
**A.** compound max-min signal: 0.0396; glutamate response, % of max: 14.5% (inactive); glutamate slope, % of max: 32.8%

**Q.** Which results are given for `Cc1ccc2nc(NC(=O)c3ccno3)sc2c1`?
**A.** compound max-min signal: 0.16; glutamate response, % of max: 53% (inactive); glutamate slope, % of max: 62.5%

**Q.** Which compound max-min signal does the source give for `CCOC(=O)c1cn(CC(=O)Nc2ccc(C)cc2Cl)c2nc(C)ccc2c1=O` here?
**A.** 0.132

**Q.** What about the glutamate response, % of max of the same compound?
**A.** 31.9% (inactive)

**Q.** And the glutamate slope, % of max?
**A.** 51%

**Q.** How did the compound max-min signal turn out when `O=C1/C(=C/c2cccnc2)SC(=S)N1c1ccc2c(c1)OCCO2` was run?
**A.** 0.116

**Q.** What about the glutamate response, % of max of the same compound?
**A.** 41.7% (inactive)

**Q.** And the glutamate slope, % of max?
**A.** 65.3%

**Q.** How did the compound max-min signal turn out when `Cc1cc(C(=O)O)c2cccc(Cl)c2n1` was run?
**A.** 0.0395 and 0.0789

**Q.** And the glutamate response, % of max?
**A.** 80.9% (inactive) and 28.3% (inactive)

**Q.** And the glutamate slope, % of max?
**A.** 99.3% and 46.1%

**Q.** For `O=c1ccc2cc(S(=O)(=O)Nc3cc(Cl)ccc3O)ccc2o1`, which compound max-min signal is on record?
**A.** 0.209

**Q.** And the glutamate response, % of max?
**A.** 16.4% (active)

**Q.** What about the glutamate slope, % of max of the same compound?
**A.** 35.5%

**Q.** `Cc1nc(-c2cccs2)c(CCC(=O)NCc2ccc3c(c2)OCO3)s1` was tested. Which compound max-min signal did it give?
**A.** 0.114

**Q.** What about the glutamate response, % of max of the same compound?
**A.** 10.6% (active)

**Q.** And the glutamate slope, % of max?
**A.** 25.8%

**Q.** With `CCOc1ccccc1NC(=O)CSc1cc(N2CCC(C(=O)NC3CC3)CC2)ncn1` as the compound, how does the compound max-min signal read?
**A.** 0.107

**Q.** And the glutamate response, % of max?
**A.** 24% (inactive)

**Q.** And the glutamate slope, % of max?
**A.** 50.5%

**Q.** Which results are given for `CCOCCn1c(=O)c2c(nc3n2CCCN3c2ccc(Br)cc2)n(C)c1=O`?
**A.** compound max-min signal: 0.127; glutamate response, % of max: 46.2% (inactive); glutamate slope, % of max: 67.4%

**Q.** What does the source list for `CC(=O)Nc1cccc(NC(=O)C(=O)NCC2CCN(Cc3ccco3)CC2)c1`?
**A.** compound max-min signal: 0.0762; glutamate response, % of max: 50.2% (inactive); glutamate slope, % of max: 68.9%

**Q.** Which results are given for `CC(=O)NCCn1ncc2c(N3CCOCC3)ncnc21`?
**A.** compound max-min signal: 0.0821; glutamate response, % of max: 32.3% (inactive); glutamate slope, % of max: 59.3%

**Q.** How did the compound max-min signal turn out when `Cc1cc(Cl)cc2sc(N(CC3CCCO3)C(=O)CN(C)S(C)(=O)=O)nc12` (stereo unspecified) was run?
**A.** 0.075

**Q.** And the glutamate response, % of max?
**A.** 26.5% (inactive)

**Q.** And the glutamate slope, % of max?
**A.** 51.3%

**Q.** Which results are given for `CCS(=O)(=O)N1CCCc2cc(NS(=O)(=O)c3cc(C)c(OC)c(C)c3)ccc21`?
**A.** compound max-min signal: 0.0675; glutamate response, % of max: 32.7% (active); glutamate slope, % of max: 46.4%

**Q.** For `COC(=O)c1ccc(NC(=O)Cn2c(=O)n(C(C)C)c(=O)c3nscc32)cc1`, which compound max-min signal is on record?
**A.** 0.116

**Q.** What about the glutamate response, % of max of the same compound?
**A.** 34.2% (inactive)

**Q.** What about the glutamate slope, % of max of the same compound?
**A.** 56.9%

**Q.** What does the source list for `O=C(Nc1cccs1)N1CCC(c2nnc(-c3ccc(F)cc3)o2)CC1`?
**A.** compound max-min signal: 0.0749; glutamate response, % of max: 44.9% (inactive); glutamate slope, % of max: 64.6%

**Q.** Which results are given for `COc1ccc(SCC(=O)Nc2sc3c(c2C(N)=O)CCN(C(C)=O)C3)cc1`?
**A.** compound max-min signal: 0.106; glutamate response, % of max: 34.1% (inactive); glutamate slope, % of max: 58.5%

**Q.** With `Cc1ccc(NC(=O)NCC(O)c2ccc(C(F)(F)F)cc2)cc1` (stereo unspecified) as the compound, how does the compound max-min signal read?
**A.** 0.115

**Q.** And the glutamate response, % of max?
**A.** 16.6% (inactive)

**Q.** And the glutamate slope, % of max?
**A.** 47.8%

**Q.** For `COc1ccc(S(=O)(=O)NCC(c2ccc(C)cc2)N2CCN(C)CC2)cc1OC` (stereo unspecified), which compound max-min signal is on record?
**A.** 0.0672

**Q.** What about the glutamate response, % of max of the same compound?
**A.** 37.4% (inactive)

**Q.** And the glutamate slope, % of max?
**A.** 55.5%

**Q.** `CCC(C)NC(=O)/C=C/c1cc(OC)ccc1OC` (stereo unspecified) was tested. Which compound max-min signal did it give?
**A.** 0.0444 and 0.0831

**Q.** What about the glutamate response, % of max of the same compound?
**A.** 100% (inactive) and 35.1% (inactive)

**Q.** What about the glutamate slope, % of max of the same compound?
**A.** 112% and 48.5%

**Q.** `CCOC(=O)C(CC)Sc1ccnc2c1c(=O)n(C)c(=O)n2C` (stereo unspecified) was tested. Which compound max-min signal did it give?
**A.** 0.0572

**Q.** And the glutamate response, % of max?
**A.** 21.5% (inactive)

**Q.** What about the glutamate slope, % of max of the same compound?
**A.** 49.8%

**Q.** What does the source list for `O=S(=O)(c1cccs1)N1CCC(c2ccsc2)CC1`?
**A.** compound max-min signal: 0.115; glutamate response, % of max: 35.3% (inactive); glutamate slope, % of max: 65.4%

**Q.** With `O=C(CSCc1ccccc1)Nc1ccccc1F` as the compound, how does the compound max-min signal read?
**A.** 0.0999

**Q.** And the glutamate response, % of max?
**A.** 23.2% (inactive)

**Q.** And the glutamate slope, % of max?
**A.** 36.5%

**Q.** Which results are given for `CCCOc1ccc(N2CCN(C(=O)COc3ccc4ccccc4c3)CC2)nn1`?
**A.** compound max-min signal: 0.0411; glutamate response, % of max: 42.7% (inactive); glutamate slope, % of max: 61.1%

**Q.** For `Cc1ccc(NC(=O)c2ccc(S(=O)(=O)N3CCCC3)cc2)c(C(=O)c2ccccc2)c1`, which compound max-min signal is on record?
**A.** 0.117

**Q.** And the glutamate response, % of max?
**A.** 44% (inactive)

**Q.** And the glutamate slope, % of max?
**A.** 65.3%

**Q.** Which compound max-min signal does the source give for `CCOc1ccc(S(=O)(=O)NCc2ccc3c(c2)OCO3)cc1OCC` here?
**A.** 0.0924

**Q.** And the glutamate response, % of max?
**A.** 30.4% (inactive)

**Q.** What about the glutamate slope, % of max of the same compound?
**A.** 55.6%

**Q.** Which results are given for `COc1ccc(C(=O)Cn2nc(-c3ccco3)c3sc(N4CCOCC4)nc3c2=O)cc1OC`?
**A.** compound max-min signal: 0.102; glutamate response, % of max: 27.5% (inactive); glutamate slope, % of max: 57%

**Q.** With `CCOc1ccc(C(=O)Nc2sc3c(c2-c2nc4ccccc4s2)CCN(C)C3)cc1` as the compound, how does the compound max-min signal read?
**A.** 0.114

**Q.** And the glutamate response, % of max?
**A.** 34.3% (inactive)

**Q.** What about the glutamate slope, % of max of the same compound?
**A.** 50.1%

**Q.** With `COc1ccc(-n2nnnc2SC(C)C(=O)Nc2ccccc2Cl)cc1` (stereo unspecified) as the compound, how does the compound max-min signal read?
**A.** 0.0851

**Q.** What about the glutamate response, % of max of the same compound?
**A.** 29.7% (inactive)

**Q.** And the glutamate slope, % of max?
**A.** 55.7%

**Q.** For `COc1nn(C)cc1C(=O)NCC(=O)Nc1cccc(C)c1C`, which compound max-min signal is on record?
**A.** 0.067

**Q.** What about the glutamate response, % of max of the same compound?
**A.** -0.69% (active)

**Q.** What about the glutamate slope, % of max of the same compound?
**A.** 4.95%

**Q.** `Cc1cccc(C(=O)Nc2cccc(N3CCCC3=O)c2)c1` was tested. Which compound max-min signal did it give?
**A.** 0.114

**Q.** What about the glutamate response, % of max of the same compound?
**A.** 45.7% (inactive)

**Q.** And the glutamate slope, % of max?
**A.** 67.6%

**Q.** Which compound max-min signal does the source give for `CC(=O)c1ccc(C(=O)Nc2sc3c(c2-c2nc4ccccc4s2)CCN(C)C3)cc1` here?
**A.** 0.226

**Q.** And the glutamate response, % of max?
**A.** 65.6% (active)

**Q.** What about the glutamate slope, % of max of the same compound?
**A.** 85%

**Q.** `O=C(Nc1ccc(S(=O)(=O)Nc2nccs2)cc1)c1csc(-c2cnccn2)n1` was tested. Which compound max-min signal did it give?
**A.** 0.274

**Q.** And the glutamate response, % of max?
**A.** 48.2% (active)

**Q.** And the glutamate slope, % of max?
**A.** 85.9%

**Q.** Which compound max-min signal does the source give for `Cn1c(=O)c2c(ncn2CCc2ccccc2)n(C)c1=O` here?
**A.** 0.12

**Q.** And the glutamate response, % of max?
**A.** 41.9% (inactive)

**Q.** What about the glutamate slope, % of max of the same compound?
**A.** 67.6%

**Q.** With `COc1ccc2c(=O)c(Oc3ccc(C(=O)Nc4cccnc4)cc3)c(C)oc2c1` as the compound, how does the compound max-min signal read?
**A.** 0.137

**Q.** And the glutamate response, % of max?
**A.** 24.4% (inactive)

**Q.** And the glutamate slope, % of max?
**A.** 41.6%

**Q.** What does the source list for `O=C(c1ccno1)N1CCN(c2nc3ccc([N+](=O)[O-])cc3s2)CC1`?
**A.** compound max-min signal: 0.188; glutamate response, % of max: 27.8% (active); glutamate slope, % of max: 50.2%

**Q.** For `CCOc1ccc(S(=O)(=O)NCC(O)c2ccsc2)cc1F` (stereo unspecified), which compound max-min signal is on record?
**A.** 0.128

**Q.** What about the glutamate response, % of max of the same compound?
**A.** 48.1% (inactive)

**Q.** What about the glutamate slope, % of max of the same compound?
**A.** 69%

**Q.** With `Cc1nc(-c2ccccc2)sc1C(=O)NCCOc1ccc2nnc(-c3ccccc3)n2n1` as the compound, how does the compound max-min signal read?
**A.** 0.0398

**Q.** What about the glutamate response, % of max of the same compound?
**A.** 37.1% (inactive)

**Q.** And the glutamate slope, % of max?
**A.** 49.7%

**Q.** Which results are given for `O=C(NCCn1ncc2c(N3CCN(c4ccccc4)CC3)ncnc21)c1cccs1`?
**A.** compound max-min signal: 0.0478; glutamate response, % of max: 45.6% (inactive); glutamate slope, % of max: 68.2%

**Q.** `O=C(CCc1ccccc1)NCCS(=O)(=O)N1CCN(Cc2ccccc2)CC1` was tested. Which compound max-min signal did it give?
**A.** 0.0536

**Q.** And the glutamate response, % of max?
**A.** 24.3% (inactive)

**Q.** And the glutamate slope, % of max?
**A.** 47.7%
